The panel holds about 79,000 compounds, 15% with a hit somewhere; the sample as a whole holds those more often. Calls of active or inactive are those of the source. Rule as the data show it: active = growth inhibition above about 70%; inactive = the rest.
What was measured:
[1] = NCI Yeast Anticancer Drug Screen. Data for the rad50 strain (AID 155);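 also: 0% = growth of vehicle-only cultures of the same strain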; settings: S. cerevisiae rad50 strain growth inhibition, hits give high values
How it was run: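 Vehicle-treated cultures provide the reference for the growth inhibition reported for compound-exposed, repair-deficient yeast.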

[2] = NCI Yeast Anticancer Drug Screen. Data for the mec2-1 strain (AID 157); settings: S. cerevisiae mec2-1 strain, hits give high values
How it was run: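 Strain: mec2-1 (DNA repair/cell cycle alteration). Compound exposure, then growth measured; inhibition expressed relative to vehicle.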

[3] = NCI Yeast Anticancer Drug Screen. Data for the sgs1 mgt1 strain (AID 161);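 also: 0% = growth of cultures given vehicle only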; settings: S. cerevisiae sgs1 mgt1 strain, hits give high values
How it was run: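 Mutant yeast exposed to compound; growth scored against vehicle-only wells.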

[4] = NCI Yeast Anticancer Drug Screen. Data for the cln2 rad14 strain (AID 165);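 also: 0% = growth equal to vehicle treated cultures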; settings: S. cerevisiae cln2 rad14 strain, hits give high values
How it was run: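 Compounds are applied to the cln2 rad14 yeast strain, and growth is then compared with that of vehicle-treated cultures to give inhibition.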

[5] = NCI Yeast Anticancer Drug Screen. Data for the bub3 strain (AID 167); settings: S. cerevisiae bub3 mutant strain, hits give high values
How it was run: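 Mutant yeast screening strain plus compound; vehicle-treated cultures serve as the 0% inhibition reference.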

[6] = NCI Yeast Anticancer Drug Screen. Data for the mlh1 rad18 strain (AID 175); settings: S. cerevisiae mlh1 rad18 strain growth inhibition, hits give high values
How it was run: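 Read-out is yeast growth inhibition, calculated against vehicle-only controls. The compound was applied to a strain engineered with DNA damage repair alterations.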

[7] = at 5.0 µM (retest, dose inferred, filed as 0.5)
[8] = at 50.0 µM (retest, dose inferred, filed as 5.0)

Measured: growth inhibition

CC[C@@]1(OC(=O)C(N)CCCCN)C(=O)OCc2c1cc1n(c2=O)Cc2cc3ccccc3nc2-1 (stereo partly drawn)
inactive: [2]; [7] 44% | [3]; [7] 18% | [3]; [8] -11% | [4]; [7] 13% | [4]; [8] -36% | [4]; at 50.0 µM 45.5% | [5]; [7] 22% | [5]; [8] 30% | [5]; at 50.0 µM 64.1% | [6]; [7] 48%
active: [1]; [7] 92% | [1]; [8] 95% | [1]; at 50.0 µM 80.3% | [2]; [8] 96% | [2]; at 50.0 µM 83.9% | [3]; at 50.0 µM 77.1% | [6]; [8] 91%

C=C1CC2(CC(c3ccccc3C)OC(c3ccccc3C)C2)OC1=O (stereo not drawn)
inactive: [1]; [7] 54% | [2]; [7] 53%
active: [1]; [8] 85% | [1]; at 50.0 µM 77.7% | [2]; [8] 94% | [2]; at 50.0 µM 83.7% | [3]; [7] 76% | [3]; [8] 83% | [3]; at 50.0 µM 84.1% | [4]; [7] 83% | [4]; [8] 91% | [4]; at 50.0 µM 84% | [5]; [7] 74% | [5]; [8] 87% | [5]; at 50.0 µM 78.4% | [6]; [7] 80% | [6]; [8] 90%

CC(NNC(=S)N1CCN(c2ccccn2)CC1)c1nccc2ccccc12 (stereo not drawn)
inactive: [1]; [7] 26% | [1]; at 50.0 µM 69.1% | [2]; [7] 51% | [2]; at 50.0 µM 22.1% | [3]; [7] 58% | [3]; at 50.0 µM 1.8% | [4]; [7] 63% | [4]; at 50.0 µM 8.35% | [5]; at 50.0 µM 6.2% | [6]; [7] 49%
active: [1]; [8] 98% | [2]; [8] 98% | [3]; [8] 99% | [4]; [8] 98% | [5]; [7] 83% | [5]; [8] 99% | [6]; [8] 98%

Cc1cc(NCCCCCCCNc2cc(C)nc3cc([N+](=O)[O-])ccc23)c2ccc([N+](=O)[O-])cc2n1
active: [1]; [8] 87% | [2]; [8] 83% | [2]; at 50.0 µM 77% | [3]; [8] 90% | [3]; at 50.0 µM 72.2% | [4]; [8] 70% | [5]; [8] 83% | [5]; at 50.0 µM 73.1% | [6]; [8] 88%
inactive: [1]; [7] 1% | [1]; at 50.0 µM 68.5% | [2]; [7] 15% | [3]; [7] 5% | [4]; [7] 14% | [4]; at 50.0 µM 57.8% | [5]; [7] 1% | [6]; [7] 5%

From PubChem BioAssay (NCI)
